# Bioassay records deposited in PubChem BioAssay by Sanford-Burnham Center for Chemical Genomics.
# CF NFkB block = cystic fibrosis NF-kB activation inhibition. KKLEB NF-kB-GFP reporter, PAF-induced, GFP fluorescence overnight. inhibition, % at 5 µM. 0.86% of 360,000 active. AID 588850;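 active = at least 50% inhibition at 5 µM, scaled per plate between neutral and stimulator controls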;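 note: PAF is a Pseudomonas aeruginosa culture filtrate used as stimulus; plate controls were PAF-stimulated DMSO wells for no effect and unstimulated DMSO wells for full effect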
# TROY NFkB inh = blocks TROY-dependent signaling in reporter cells; inhibition, % at 10 µM; Q293 LMP1-TROYcd NF-kB luciferase reporter, 4 h; 0.98% of 360,000 active;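 active = compounds whose plate-normalised and pattern-corrected inhibition of the luciferase reporter signal at the single screening dose is 50% or more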
# TWEAK-Fn14 inh = blocks TWEAK-Fn14 interaction in a reporter cell assay; TWEAK-stimulated Fn14 reporter cells, luciferase luminescence, 8 h; 2% of 360,000 active; inhibition, % at 10 µM; in the data active = inhibition above about 50%
# HIF-2a inh = inhibitors of HIF-2a. 786-0 RCC cells HIF-2a reporter, luciferase luminescence, overnight. inhibition, % at 18.8 µM. AID 624352. 0.72% of 360,000 active;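 active = inhibition of the luminescence signal of 40% or more relative to plate controls, in a single-dose primary screen at 18.75 µM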
# Peg3 promoter = Peg3 promoter activity inhibition; HeLa PEG-Prom luciferase reporter, luminescence, overnight; inhibition, % at 20 µM; 1.7% of 360,000 active; AID 588405;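 active = inhibition of at least 50% at 20 µM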
# KKLEB cytotox = counter-screen for CF NF-kB inhibitors: cytotoxicity; KKLEB CF airway cells viability, ATPlite luminescence, overnight; stronger effect = lower value; cells stimulated with P. aeruginosa culture filtrate; 0.36% of 360,000 active; AID 602141; activity change (cytotoxicity), % at 5 µM;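 active = corrected activity change at or below -50% at 5 µM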
# * hit, by the source's call; . = no result given. Only some compounds are listed: those with a hit (about 4% of all), similar ones and a draw of the others.
SMILES,CF NFkB block,TROY NFkB inh,TWEAK-Fn14 inh,HIF-2a inh,Peg3 promoter,KKLEB cytotox
COc1ccc(CNC(=O)c2c(N)n(CCCN3CCOCC3)c3nc4ccccc4nc23)cc1,-20,0,22,-12,70*,-6
CSc1nc(-c2ccc(Cl)cc2)nc(N)c1C#N,-10,-20,0,11,18,-11
CN(C)c1cc(-c2ccc(Cl)cc2Cl)oc(=O)c1Cl,10,0,-19,-106,-44,14
Cc1c(/C(O)=C2/C(=O)C(=O)N(CCN3CCOCC3)C2c2ccco2)cnn1-c1ccccc1 (stereo not drawn),-1,74*,85*,-29,-167,-2
CCC(CO)Oc1cc(NCc2ccc(O)cc2)c2ncn(C(C)C)c2c1 (stereo not drawn),7,-7,-1,2,2,-3
Cc1occc1C(=O)N/N=C/c1ccc2c(c1)OCO2,-16,5,64*,-128,-95,-11
COC(=O)C1=C(C)N(Cc2ccccc2)C(=NCCc2cccnc2)N[C@H]1c1ccccc1,-10,1,-17,-2,-22,-2
O=C(/C=C/c1ccccc1Cl)c1ccccc(=O)c1O,-51,37,35,9,71*,-22
CCn1cc(C(=O)NCc2ccccc2)c(=O)c2cc(F)c(N3CCN(C(=O)c4ccco4)CC3)cc21,7,36,68*,15,68*,10
Cc1cc(Nc2cccc([N+](=O)[O-])c2)n2c(nc3ccccc32)c1C#N,35,26,77*,11,17,-38
c1ccc(CCc2cc3ccccc3[nH]2)cc1,-7,-54,6,-74,-215,0
Cc1ccc(Nc2nc(CSc3nnc(-c4cccnc4)n3-c3ccccc3C)cs2)cc1,23,51*,53*,-20,-8,-2
COc1ccc(C(=O)C(CCCCC(CN(C)C)C(=O)c2ccc(OC)cc2)CN(C)C)cc1 (stereo not drawn),4,21,-30,15,46,1
CC(C)Sc1cc(N2CCOCC2)nc(-c2ccc(Cl)cc2)n1,6,.,10,15,16,6
COC(=O)c1ccc(CNCC(O)COc2ccc(-c3ccccc3)cc2)cc1 (stereo not drawn),-5,-8,7,-7,-16,-7
CN1CCN(C2CN(Cc3ccc(F)cc3)S(=O)(=O)C2)CC1 (stereo not drawn),18,-16,-24,8,-15,-3
Cc1ccc(C(=O)CSc2nnnn2C(C)C)c(C)c1,4,53*,90*,0,2,-9
CN(C)CCCNC(=S)NCC(c1ccc(Cl)cc1Cl)c1c[nH]c2ccccc12 (stereo not drawn),18,0,-46,12,103*,-2
CC(C)=CCc1c(O)cc(O)c2c(=O)c(O[C@@H]3O[C@@H](C)[C@H](O)[C@@H](O)[C@H]3O)c(-c3ccc(O)cc3)oc12,68*,-4,20,0,38,14
O=C(Nc1nc(-c2ccccc2)c(C(=O)c2ccccc2)s1)c1ccc(S(=O)(=O)N2CCCC2)cc1,17,35,72*,15,31,17
COc1cc(/C=N/n2cnnc2)ccc1OC(=O)c1ccncc1,34,63*,0,28,16,-10
O=S(=O)(Nc1ccc2c(c1)OCCO2)c1ccc(F)c(F)c1,-18,0,20,21,-4,11
Cc1ccc(N/C=C(\C2OC(=O)c3ccccc32)[N+](=O)[O-])c(C)c1 (stereo not drawn),-25,7,44,1,16,3
O=C(OCc1nnc(-c2ccccc2)o1)c1ccc2ccccc2n1,-2,.,79*,-72,-61,6
COc1ccc(-c2ccc(CN3C(C(C)C)C(=O)N(Cc4cn(CC5CCCCC5)nn4)CCS3(=O)=O)cc2)cc1 (stereo not drawn),26,20,12,10,32,-2
SMILES,CF NFkB block,TROY NFkB inh,TWEAK-Fn14 inh,HIF-2a inh,Peg3 promoter,KKLEB cytotox
Cc1ccc(C)c(COC(=O)CCN=C2NS(=O)(=O)c3ccccc32)c1,11,-2,-1,12,-2,6
Cc1ccc(C)c(CN2C(=O)c3ccccc3S(=O)(=O)c3ccc(C(=O)N4CCN(C)CC4)cc32)c1,9,-4,-1,22,5,-1
N#Cc1cc2ccncc2c2ccccc12,6,3,-3,22,11,-22
O=C(NC1CC2CCCC(C1)N2Cc1ccccc1)c1cccc(Cl)c1 (stereo not drawn),-14,5,-6,22,-1,6
COc1cccc(/C=N/Nc2ccc([N+](=O)[O-])cn2)c1O,100*,56*,89*,78*,59*,-91*
CC1(C)CC2CC(C)(CN2C(=O)c2ccccc2)C1 (stereo not drawn),4,8,-3,14,9,-5
C=CCOc1ccc(Cl)cc1-c1noc(-c2csc([C@H]3C[C@H](O)[C@@H](CO)O3)n2)n1,3,-15,-33,-124,-75,-6
Cc1cccc2nc(CSc3nnc4ccccn34)cn12,-41,-14,50*,-119,-136,12
COc1ccc(OC)c(Nc2nc(NCCO)c3ccccc3n2)c1,-47,0,-34,8,14,4
O=c1[nH][nH]c2c1[C@H](c1ccc(Cl)cc1)O[C@H](C1CCCCC1)C2,.,26,5,-1,.,.
CCn1nnc(NC(=O)c2ccc([N+](=O)[O-])o2)n1,68*,-14,7,-29,25,0
Cc1cc(OCC(=O)Nc2ccncc2)ccc1Br,-5,.,88*,-45,-33,-11
C=C(C)COc1ccc(-c2n[nH]c(C)c2-c2ccc(OC)cc2)c(O)c1,-11,-10,2,19,80*,-15
O=C(c1cnc(Cl)c(Cl)c1)N1CCN(S(=O)(=O)c2ccc3ccccc3c2)CC1,15,37,-17,17,2,4
Cc1cc(C2=NNC(=NCCc3ccccc3)SC2)c(C)n1-c1c(C)n(C)n(-c2ccccc2)c1=O,-1,-2,57*,0,17,1
CN(CC(=O)Nc1ccc(C#N)cc1)Cc1ccc(Cl)cc1,-27,2,-3,8,18,4
Cc1[nH]c2ccccc2c1CCNC(=O)c1ccc2c(c1[N+](=O)[O-])C(=O)c1ccccc1C2=O,-11,-2,37,-29,101*,-16
O=C1NC(=NCc2ccccc2)S/C1=C/c1ccc(O)cc1,53*,-2,9,10,32,-43
COc1ccc(Cc2nn3c(-c4ccccc4Br)nnc3s2)cc1,53*,3,-51,-31,-5,-8
Cn1nc(C(=O)OCC(=O)Nc2ccc(C(N)=O)cc2)c2ccccc2c1=O,-4,6,-10,15,-9,-3
O=C1CC(C(=O)NC2CCCCC2)C(c2ccccc2)O1 (stereo not drawn),1,0,2,18,-4,4
CCN1CCN(c2ccc(NC(=O)COc3ccc(Cl)cc3C)cc2)CC1,5,0,-7,-11,20,-11
CC(C)(C)c1cc(C(=O)Nc2ccc(F)cc2)n(Cc2ccc(F)cc2)n1,25,63*,18,-59,27,-8
